From the supplement of paper PMC6555819

Columns and labels:
Test in all cases: PBM binding z-score (relative to random genomic background probes); higher = stronger binding; sequences stand for … in GC…GCGATTGACAGCGTAGAATGAAGG
[1] = system: PPARg:RXRa DBDmut IVT, anti-RXR (DBD mutation: RXRa K156A/R161A, NR concentration 270 nM, RXRa partner concentration 90 nM)
In short: (§1)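 Scanned fluorescence from custom Agilent 4×180K protein-binding microarrays was regression-normalized. Binding z-scores use random background probes as reference. Ligand-free nuclear receptor dimers were incubated on the arrays for 1 h and detected with antibodies against each partner (one per run).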

[2] = system: PPARg:RXRa IVT, anti-PPARg (NR concentration 270 nM, RXRa partner concentration 90 nM)
In short: as §1

[3] = system: PPARg DBDmut:RXRa IVT, anti-PPARg (DBD mutation: PPARg1 K132A/R137A, NR concentration 270 nM, RXRa partner concentration 90 nM)
In short: as §1

[4] = system: PPARg DBDmut IVT, anti-PPARg (DBD mutation: PPARg1 K132A/R137A, NR concentration 270 nM)
In short: as §1

[5] = system: PPARg homodimer (NR concentration 180 nM)
In short: as §1

[6] = system: PXR:RXRa (NR concentration 270 nM, RXRa partner concentration 90 nM)
In short: as §1

[7] = system: PXR homodimer (NR concentration 270 nM)
In short: as §1

[8] = system: RARa:RXR (NR concentration 270 nM, RXRa partner concentration 90 nM)
In short: as §1

[9] = system: RARa homodimer (NR concentration 270 nM)
In short: as §1

[10] = system: RARb:RXRa (NR concentration 270 nM, RXRa partner concentration 90 nM)
In short: as §1

[11] = system: RARb homodimer (NR concentration 270 nM)
In short: as §1

[12] = system: RARg:RXRa (NR concentration 270 nM, RXRa partner concentration 90 nM)
In short: as §1

[13] = system: RARg homodimer (NR concentration 270 nM)
In short: as §1

[14] = system: RXRa DBDmut IVT, anti-RXR (DBD mutation: RXRa K156A/R161A, NR concentration 90 nM)
In short: as §1

[15] = system: RXRa homodimer (NR concentration 180 nM)
In short: as §1

[16] = system: THRa:RXRa (NR concentration 90 nM, RXRa partner concentration 90 nM)
In short: as §1

[17] = system: THRa homodimer (NR concentration 90 nM)
In short: as §1

[18] = system: VDR homodimer (NR concentration 270 nM)
In short: as §1

Row | Sequence | PBM binding z-score [1] | PBM binding z-score [2] | PBM binding z-score [3] | PBM binding z-score [4] | PBM binding z-score [5] | PBM binding z-score [6] | PBM binding z-score [7] | PBM binding z-score [8] | PBM binding z-score [9] | PBM binding z-score [10] | PBM binding z-score [11] | PBM binding z-score [12] | PBM binding z-score [13] | PBM binding z-score [14] | PBM binding z-score [15] | PBM binding z-score [16] | PBM binding z-score [17] | PBM binding z-score [18]
1 | CCTAATAGTTGACCATAAGGGCAACCGAAGCTCG | -0.0162 | 0.473 | 0.327 | 0.353 | 1.09 | 0.821 | 0.596 | 1.27 | 1.46 | 1.72 | 2.04 | 1.61 | 1.18 | 0.375 | 0.786 | 2.02 | 0.988 | 0.915
2 | AATACAGGGTCACTAGGCAAGAGTAGGTACGAAT | 3.19 | 4.81 | 1.06 | 0.858 | 2.63 | 3.06 | 0.322 | 4.1 | 1.16 | 4.13 | 2.95 | 5.02 | 4.81 | 2.61 | 5.45 | 3.48 | 1.19 | 2.42
3 | GCCGCTAGGTCAGGTTGGTCAGCTAACGGGTACG | 2.34 | 1.64 | -0.905 | -1.32 | 0.576 | 0.356 | -0.526 | 0.716 | -0.74 | 3.27 | 2.77 | 2.62 | 3.67 | 0.508 | 1.1 | 1.81 | 0.524 | 0.312
4 | GGAACGAGGGCAAAGTTGATAGCGTCTGTCGACG | 4.61 | 4.26 | 0.324 | -0.0322 | 0.905 | 1.2 | -0.0837 | 1.7 | -0.604 | 2.48 | 1.32 | 2.22 | 1.75 | 2.69 | 2.17 | 1.38 | -0.194 | 1.43
5 | CTTCCAAGGTCAAAGGTCAGTGAAGAGATGACGG | 4.31 | 5.99 | 1.55 | 2.25 | 5.02 | 7.21 | 2.73 | 8.8 | 3.33 | 5.92 | 5.53 | 8.63 | 8.01 | 3.91 | 10.4 | 5.02 | 3.03 | 3.67
6 | CCTAGCAGCCCAATCTGGGTCACTCAAGGCTTGA | 3.69 | 4.29 | -0.334 | -0.918 | 0.624 | 0.268 | -0.803 | 1.12 | -0.169 | 0.878 | 1.77 | 0.615 | 0.301 | -0.241 | 0.56 | 2.28 | 0.424 | -0.324
7 | CCCTACGGGTCACGAGGTTATAGCACGACGAGCG | 2.05 | 4.19 | 0.401 | 0.144 | 2.51 | 4.57 | 0.609 | 5.9 | 1.28 | 4.36 | 4.13 | 6.2 | 5.6 | 1.19 | 7.45 | 3.59 | 1.02 | 1.66
8 | CGTCCAAGGTCAGGAGGTCAGTGAAAGCGACGTG | 2.95 | 3.93 | -0.53 | -1.29 | 5.26 | 4.65 | 1.1 | 6.11 | 1.5 | 5.52 | 5.53 | 7.05 | 7.08 | 2.75 | 6.98 | 4.05 | 2.68 | 2.82
9 | ACTCGGAGGACATAGGTCAGAGCTACGCCAGTGA | 0.107 | 1.88 | -0.386 | 0.0927 | 0.895 | 1.15 | 0.0875 | 1.9 | 0.402 | 2.31 | 2.6 | 3.03 | 2.28 | 0.527 | 2.26 | 2 | 0.0623 | 0.202
10 | CGTCCAAGGTCATAGGAGGCCAGTGAAGACAGAT | 2.81 | 3.75 | 0.813 | 0.508 | 2.54 | 5.33 | 1.53 | 4.52 | 0.617 | 5 | 4.11 | 5.88 | 5.84 | 3.97 | 5.41 | 4.9 | 2.32 | 3.03
11 | CCGTGTAGGTTATGGGGCATTCAGGCAACGGTGA | 2.12 | 2.67 | -1.11 | -0.904 | 1.42 | 0.0818 | -0.178 | 0.761 | 0.31 | 1.33 | 1.3 | 0.81 | 0.846 | -0.509 | 0.777 | 0.703 | 0.635 | 0.353
12 | CCTAGGAGGCCAGGGTCACTCAAGCATTTCGCTT | 0.19 | 1.11 | -0.773 | -1.85 | 1.09 | 2.28 | -0.346 | 2.55 | -0.732 | 2.67 | 2.95 | 2.9 | 2.55 | -0.274 | 3.08 | 2.8 | 0.866 | 1.02
13 | ATATGTAGGTTACATCCTGGTCATTCAGGCTATG | 7.08 | 7.21 | 2.2 | 2.23 | 0.657 | 0.747 | 0.205 | 1.05 | 0.992 | 1.11 | 1.25 | 1.72 | 1.3 | 0.78 | 1.35 | 1.26 | 0.551 | 0.582
14 | ATCGAAAGGCCGAAGGTGAGTATACCCACCCGAA | -0.869 | 0.122 | -0.0521 | -0.507 | -0.197 | -0.245 | -0.678 | 0.273 | -0.544 | 1.04 | 0.463 | 0.847 | 0.8 | -0.881 | 0.581 | 0.037 | -0.66 | -0.679
15 | CCGAGTAGGTTATGGGACATTCAGGCAACGGTGA | 3.53 | 2.6 | -0.291 | -0.241 | 1.11 | -0.0515 | 0.264 | 0.315 | 0.595 | 0.813 | 0.969 | 0.533 | 0.86 | 0.181 | 0.607 | 0.565 | 0.413 | 0.326
